One test relates to Molm13. Description: cell viability relative to DMSO control (bortezomib = 0%); higher = less growth inhibition. The conditions noted are these: 10 nM; 72 h. The gist of the method: (§1)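 Each plate's values were converted to percentages by linear regression, taking DMSO-treated cells as 100% and positive-control-treated cells as 0%. These plates were 384-well plates of 679 approved and investigational compounds at a single 10 nM dose, onto which acute myeloid leukemia cells were dispensed at 1000 cells per well in 50 µL for 72 h, in duplicate. Cell viability came from CellTiter-Glo luminescence on an EnVision reader.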

The subject of another test is Mv4-11. The description is as above. The settings on record: 10 nM; 72 h. The gist of the method:
as §1

Structures are written as SMILES. Values joined by “and” are separate entries in the source; they are usually repeats but may differ in a detail not shown here. Equal values may be shown once. Where a name gives a salt, the structure may show the parent alone. ± gives the standard deviation of the averaged measurements.

The text below walks through data of the supplement of paper PMC8699584.

In general, cell viability refers to a read-out of living cells in per cent, often relative to untreated cells.

On to `O=C1C(Cl)=C(NCCN2CCOCC2)C(=O)c2ncccc21`, for which the cell viability in the test on Molm13 is 111 ± 23%; in the test with Mv4-11, 121 ± 2.5%.
As to `COc1cc(N2CCOCC2)ccc1Nc1ncc(F)c(Nc2ccccc2NS(C)(=O)=O)n1`, the cell viability came to 98.1 ± 5.6% with Molm13 and 111 ± 4.2% in the test with Mv4-11.
Taken in the same sequence, the figures for `Cc1[nH]c(/C=C2\C(=O)Nc3ccccc32)c(C)c1CCC(=O)O` were 107 ± 18% and 108 ± 14%.
In the case of `CN(c1ncccc1CNc1nc(Nc2ccc3c(c2)CC(=O)N3)ncc1C(F)(F)F)S(C)(=O)=O`, the values for the cell viability in the test with Molm13 and in the test on Mv4-11 were 98 ± 2.3% and 105 ± 8.8%, respectively.
Take `C#Cc1cccc(Nc2ncnc3cc(OC)c(OCCCCCCC(=O)NO)cc23)c1`: the cell viability in the test on Molm13 amounted to 105 ± 10%; with Mv4-11 it was 120 ± 20%.
In the same order, the values of `COc1cc(CCc2cc(NC(=O)c3ccc(N4CC(C)NC(C)C4)cc3)n[nH]2)cc(OC)c1` (stereo not drawn) are 102 ± 17% and 99.5 ± 2%.
Take `CCN(CC)CCNC(=O)c1c(C)[nH]c(/C=C2\C(=O)Nc3ccc(F)cc32)c1C` [Sunitinib (malate)]: the cell viability was 50.3 ± 5.7% in the test on Molm13 and 63.4 ± 1.2% in the test on Mv4-11.
With `CNC(=O)c1cc(Oc2ccc(NC(=O)Nc3ccc(Cl)c(C(F)(F)F)c3)cc2)ccn1`, the cell viability was 45 ± 3.3% in the test with Molm13 and 45.2 ± 5.3% in the test with Mv4-11.
In the same order, the values of `Cc1ccc2c(Nc3ccc(Cl)cc3)nccc2c1Nc1ncccc1-c1ncnc2nc[nH]c12` [B-Raf inhibitor 1] are 98.9 ± 11% and 107.5 ± 0.62%.
Taken in the same sequence, the figures for `CCC(=O)N1CCN(c2ccc(-n3c(=O)ccc4cnc5ccc(-c6cnc7ccccc7c6)cc5c43)cc2C(F)(F)F)CC1` [Torin 1] were 104 ± 4.5% and 108 ± 6.9%.
In the same order, the values of `COc1cc2ncn(-c3cc(OCc4ccccc4S(C)(=O)=O)c(C#N)s3)c2cc1OC` are 83.4 ± 8.5% and 104 ± 5.9%.
In the case of `O=C1NC(=O)/C(=C/c2cccc(C(F)(F)F)c2)S1`, the cell viability with Molm13 turned out to be 112 ± 15%; in the test on Mv4-11, 119 ± 17%.
On to `CS(=O)(=O)CCNCc1ccc(-c2ccc3ncnc(Nc4ccc(OCc5cccc(F)c5)c(Cl)c4)c3c2)o1`, for which the cell viability in the test on Molm13 worked out at 103 ± 8.2%; in the test with Mv4-11, 108 ± 9%.
In the same order, the values of `CCCS(=O)(=O)Nc1ccc(F)c(C(=O)c2c[nH]c3ncc(Cl)cc23)c1F` are 104 ± 8.2% and 135 ± 12%.
`COc1cc2ncnc(Nc3ccccc3)c2cc1OC`: the cell viability in the test with Molm13 was determined as 97.1 ± 10%; in the test on Mv4-11, 107 ± 12%.
As to `CCOc1cn(-c2ccc(F)cc2C)nc1C(=O)Nc1ccc(Oc2ccnc3cc(OC)c(OC)cc23)c(F)c1`, the cell viability was 112 ± 20% with Molm13 and 109 ± 2.8% in the test on Mv4-11.
In the same order, the values of `Oc1cc(O)cc(/C=C/c2ccc(O)c(O)c2)c1` [Piceatannol] are 101 ± 6.1% and 108 ± 11%.
Taken in the same sequence, the figures for `C[C@H]1[C@H](C)CC[C@]2(C(=O)O)CC[C@]3(C)C(=CC[C@@H]4[C@@]5(C)C[C@@H](O)[C@H](O)C(C)(C)[C@@H]5CC[C@]43C)[C@H]12` [Corosolic acid] were 113 ± 26% and 106 ± 11%.
Taken in the same sequence, the figures for `Nc1nccc(Oc2ccc(NC(=O)c3c[nH]cc(-c4ccc(F)cc4)c3=O)cc2F)c1Cl` were 60.9 ± 5.7% and 83.1 ± 3.7%.
Turning to `Cc1cc(N2CCOCC2)ccc1Nc1nc(NC2CCCCC2)c2[nH]cnc2n1`, the cell viability in the test with Molm13 amounted to 119 ± 3.6%; in the test on Mv4-11, 108 ± 15%.
Taken in the same sequence, the figures for `CN(C)C(=N)NC(=N)N` [Metformin hydrochloride] were 104 ± 25% and 90.48 ± 0.55%.
Taken in the same sequence, the figures for `Cc1cc(NC(=O)c2cccc(NC(=O)/C=C/CN(C)C)c2)ccc1Nc1nccc(-c2cccnc2)n1` were 92 ± 6.9% and 113 ± 5.2%.
As to `Cc1cncc2cccc(S(=O)(=O)N3CCCNC[C@@H]3C)c12` [(S)-H-1152 (hydrochloride)], the values for the cell viability in the test on Molm13 and in the test on Mv4-11 were 100 ± 4.3% and 101 ± 3%, respectively.
As for `CO[C@H]1C[C@@H]2CC[C@@H](C)[C@@](O)(O2)C(=O)C(=O)N2CCCC[C@H]2C(=O)O[C@H]([C@H](C)C[C@@H]2CC[C@@H](O)[C@H](OC)C2)CC(=O)[C@H](C)/C=C(\C)[C@@H](O)[C@@H](OC)C(=O)[C@H](C)C[C@H](C)/C=C/C=C/C=C/1C` [Rapamycin (Sirolimus)], the cell viability was found to be 34.4 ± 8.5% in the test on Molm13 and 43.3 ± 15% with Mv4-11.
For the compound `N=C(N)NC(=N)NCCc1ccccc1` [Phenformin hydrochloride], the cell viability was determined as 91.3 ± 30% in the test on Molm13 and 107 ± 19% in the test with Mv4-11.
Regarding `O=C(NC(CO)c1ccc(F)c(Cl)c1)c1cc(-c2[nH]ncc2-c2cccc(Cl)c2)c[nH]1` (stereo not drawn), the cell viability in the test on Molm13 is 116 ± 16%; with Mv4-11, 110 ± 7.8%.
In the same order, the values of `C=CC(=O)Nc1cc2c(Nc3ccc(F)c(Cl)c3)ncnc2cc1OCCCN1CCOCC1` [Canertinib (CI-1033)] are 118 ± 10% and 111.9 ± 0.6%.
Regarding `O=c1ncn2nc(Sc3ccc(F)cc3F)ccc2c1-c1c(Cl)cccc1Cl`, the cell viability with Molm13 was found to be 89.6 ± 1.7%; in the test with Mv4-11, 108 ± 6.4%.
Take `COc1cc2ncnc(Nc3cccc(Br)c3)c2cc1OC`: the cell viability was 93.4% and 102% in the test on Molm13; 99.1% and 113% in the test on Mv4-11.
For the compound `O=c1cc(-c2ccccc2)oc2c(O)c(O)ccc12` [7,8-Dihydroxyflavone], the cell viability in the test on Molm13 came out at 108 ± 16%; in the test on Mv4-11, 104 ± 4%.
Taken in the same sequence, the figures for `C[C@@]1(C(=O)Nc2ccc(F)nc2)CCCN1c1nc(Nc2cc(C3CC3)n[nH]2)c2cccn2n1` were 117 ± 2.5% and 127 ± 2.5%.
With `O=S(=O)(c1cccc2cnccc12)N1CCCNCC1` [HA-1077 (hydrochloride)], the figures for the cell viability with Molm13 and in the test on Mv4-11 were 105 ± 14% and 112 ± 3.5%, respectively.
Turning to `COc1ccc(S(=O)(=O)Nc2ccccc2CN(C)C/C=C/c2ccc(Cl)cc2)cc1` [KN-92 (hydrochloride)], the figures for the cell viability with Molm13 and with Mv4-11 were 129 ± 18% and 109 ± 10%, respectively.
In the same order, the values of `O=c1ccc2ccccc2o1` [Coumarin] are 114 ± 8% and 114 ± 24%.
In the same order, the values of `COCCN1CCN(Cc2ccc(-c3n[nH]c4c3C(=O)c3c(NC(=O)NN5CCOCC5)cccc3-4)cc2)CC1` are 70.99 ± 0.17% and 55.6 ± 8.7%.
`CNC(=O)c1ccc(C)c(-n2c(C)cc(OCc3ccc(F)cc3F)c(Br)c2=O)c1`: the cell viability in the test on Molm13 was determined as 97.9 ± 3.1%; in the test on Mv4-11 it was 110 ± 1.8%.
In the same order, the values of `N#Cc1c(-c2ccccc2)cc(-c2cc(Br)ccc2O)[nH]c1=O` are 125 ± 30% and 114 ± 9.7%.
In the same order, the values of `Cn1cc(-c2ccc3nnc(Sc4ccc5ncccc5c4)n3n2)cn1` are 127 ± 6.4% and 104 ± 4.2%.
Take `CCCCC/C=C\C/C=C\C/C=C\C/C=C\CCCC(=O)NC[C@]1(C)CCC[C@]2(C)c3ccc(C(C)C)cc3CC[C@@H]12` [Arachidonic Acid Leelamide]: the cell viability in the test with Molm13 was found to be 105 ± 17%; in the test with Mv4-11, 112 ± 1.2%.
